Compound activity deposited in PubChem by National Center for Advancing Translational Sciences (NCATS).
This is a sample that favours compounds with a hit; in the whole collection about 6.2% have one here.
MARV entry inh: blocks Marburg virus binding to or entry into cells; Potency, µM (doses to about 37.8 µM), usual class: inhibitors; Marburg virus pseudotyped entry inhibition, cell reporter; 1.8% of 300,000 active; calls by dose curve; tested in HEK293 cells
HCMV antiviral: inhibitors of human cytomegalovirus | AID 1259415 | HFF cells, HCMV-luciferase reporter, 72 h; active compounds read low | activity change, negative = inhibition, % at 57.5 µM | 4.5% of 410,000 active; in the data active means activity change below about -60%; inconclusive means no clear call, values can overlap the other calls; inactive means above about -39%
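After 16 h attachment at 37C, HFF cells received test compound and HCMV-luciferase (1 PFU/cell); reporter luminescence read 72 h later, data normalized against buffer-only and known inhibitor Salinomycin.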
Lassa entry inh: blocks Lassa virus binding to or entry into cells | 1.2% of 300,000 active | Lassa virus pseudotype entry inhibition, cell reporter | AID 540256 | Potency, µM (top dose mostly 37.9 µM), most hits filed as inhibitors; calls by dose curve; tested in HEK293 cells; further: nearly all actives have a fitted effect of over 50% in size
FMDV antiviral: blocks foot and mouth disease virus; FMDV antiviral cell-based qHTS; 1.2% of 410,000 active; Potency, µM (titrated, usually from 57.9 µM), hits mostly inhibitors; calls by dose curve; tested in HEK293T cells; further: read-out not given here; nearly all actives have a fitted effect of over 45% in size
Hits are given with their value; . = inactive; ? = inconclusive; / = not tested or not shown.

SMILES | MARV entry inh | HCMV antiviral | Lassa entry inh | FMDV antiviral
CCn1c(/C=C\c2ccccc2C)nc2ccccc2c1=O | / | . | / | .
COCC1CCCN(Cc2ccc3c(c2)CN(C(=O)c2cccnc2OC)CCO3)C1 (configuration not stated) | / | / | / | .
Oc1cccc2c(NC(=S)Nc3ccc(SC(F)F)cc3)cccc12 | . | . | . | 12.6µM
Cc1nc2nc(NC(=O)C(C)C)[nH]n2c(=O)c1Cc1ccccc1 | . | . | ? | .
O=C(Nc1ccc2nsnc2c1)c1ccc2c(c1)OCO2 | ? | . | 11.6µM | .
CCOc1ccccc1N1CCN(C(=O)c2ccc(Cl)c(S(=O)(=O)N3CCCCC3)c2)CC1 | ? | . | ? | 31.6µM
O=C(CSc1nnc(Cn2nnc3ccccc32)o1)Nc1cccc(Cl)c1 | . | . | . | .
CCC(=O)Nc1ccc(-c2nnc3c4ccccc4c(C)nn23)cc1 | . | . | ? | .
O=[N+]([O-])c1ccc(/C=N/n2cnc3ccccc32)s1 | ? | . | ? | .
CN(Cc1nccs1)C(=O)c1ccc2nc(Cc3ccccc3F)oc2c1 | / | . | / | .
COc1ccc(S(=O)(=O)N2CCCCCC2)cc1N(C)S(=O)(=O)c1ccc(Cl)cc1 | ? | -60.5 | . | /
CCC[C@H]1[C@@H](NC(=O)NCCCC(=O)OCC)CC[C@@]23CCCN2C(=O)CCC[C@@H]13 | / | . | / | /
CC(Cl)=CCn1c(NCCc2ccccc2)nc2c1c(=O)n(C)c(=O)n2C | / | -87.0 | / | 12.6µM
CC(C)(C)c1ccc(C(=O)Nc2ccc3nc(SCC(=O)N4CCCC4)sc3c2)cc1 | ? | -97 | ? | 10µM
Cc1cccc(CSCc2ccc(C(=O)NCCc3ccccc3)o2)c1 | / | . | . | .
COc1cccc(-n2c(SCC(=O)Nc3cc(C)ccc3C)nc3c(oc4ccccc43)c2=O)c1 | ? | . | / | .
CC(C)c1ccc(C2C3=C(COC3=O)Nc3cc4c(cc32)OCO4)cc1 (configuration not stated) | ? | -88.3 | ? | .
CC(Nc1cccc2ccccc12)C(=O)N/N=C/c1ccc([N+](=O)[O-])cc1 (configuration not stated) | ? | . | . | .
Oc1ccc(Nc2nc(N3CCCC3)c3ccccc3n2)cc1 | 11µM | -66 | ? | .
COc1ccc(NC(=O)Cn2nc(C)c3nn(-c4ccc(Cl)cc4)c(C)c3c2=O)cc1 | / | . | . | .
O=C(Nc1ccc2c(c1)nc1n2CCN(Cc2ccccc2)C1)c1cccs1 | . | . | ? | .
CC[C@H]1Nc2ccc(NC(=O)OC(C)(C)C)cc2[C@@H](NC(=O)OCc2ccccc2)[C@@H]1C | / | . | / | /
Oc1ccc(-c2cnc(-c3ccc(O)cc3)nc2)cc1 | 1.1µM | . | 3.2µM | ?
CCCCN1C(=O)C(CC(=O)NC2CCCC2)CC(C(=O)N2CCOCC2)=C1C (configuration not stated) | / | . | / | 39.8µM
Cc1ccc(Sc2ncnc(N)c2[N+](=O)[O-])cc1 | . | . | . | .
SMILES | MARV entry inh | HCMV antiviral | Lassa entry inh | FMDV antiviral
COc1ccc(C(=O)NC(=S)NNC(=O)c2cccc(C)c2)cc1 | ? | . | ? | .
O=C1COc2ccccc2N1Cc1c(F)cccc1Cl | / | -63 | / | .
Fc1ccccc1/C=N/Nc1nc(N2CCCCC2)nc(N2CCCCC2)n1 | / | . | / | .
CCC(=O)Nc1cc(OC)c(NC(=S)Nc2ccccc2CC)cc1OC | / | . | / | .
CCC(C(=O)NCC1CCCO1)N(Cc1ccc(F)cc1)C(=O)CNS(=O)(=O)c1ccccc1 (configuration not stated) | . | -71 | . | .
Cn1cc(SCC(=O)N2CCOCC2)c2ccccc21 | / | . | / | .
O=C(c1csnn1)N1CCC2(CCN(Cc3ccccc3)CC2)CC1 | / | / | / | .
COc1cc(NC(=O)CSc2ccc(-c3ccccn3)nn2)cc(OC)c1 | ? | ? | ? | .
c1ccc(CN(Cc2ccccc2)c2c3c(nc4ncnn24)CCC3)cc1 | / | -93.7 | / | .
CCOC(=O)N1CC=C2C(C#N)=C(N)C(C#N)(C#N)[C@H](c3cccs3)C2C1 (some centres not stated) | ? | . | . | ?
O=C(N/N=C/C(Br)=C\c1ccccc1)c1n[nH]c2c1CCC2 | ? | -79.2 | ? | .
CCOc1ccc(C(=O)Nc2ccc(S(=O)(=O)N3CCCCC3c3cccnc3)cc2)cc1 (configuration not stated) | / | -89 | ? | 32µM
CCCNC(=S)Nc1ccccc1 | / | -65 | / | .
Cc1cccnc1NC(=O)c1ccc([N+](=O)[O-])o1 | . | -76 | . | .
COc1cc2c3nnc(-c4ccccc4)c-3cn(Cc3ccc(F)cc3)c2cc1OC | ? | -66 | . | ?
COc1ccc2cc([S+]([O-])Cc3ncc(C)c(OC)c3C)nc2c1 | . | / | . | /
Cc1cccc(N2CCN(CCNC(=O)C3COc4ccccc4C3)CC2)c1C (configuration not stated) | / | . | . | .
Cc1ccc2c(=O)cc(C(=O)Nc3ccc(S(=O)(=O)N4CCC(C)CC4)cc3)oc2c1C | ? | . | . | .
CC(C)CO/N=C1/C[C@@H](O)[C@@H](O)[C@@H]2[C@@H]3C(=O)N(c4cccc(Oc5ccccc5)c4)C(=O)[C@H]3CC[C@@H]12 | . | / | / | /
O=C(c1ccc(CS(=O)c2ccccc2Cl)o1)N1CCN(c2ccccc2F)CC1 (configuration not stated) | / | -67 | . | .
O=C(CN1C(=O)c2ccccc2S1(=O)=O)c1ccccc1 | ? | -65 | 4µM | ?
FC(F)(F)c1cc(C(F)(F)F)c2ccc(N3CCN(c4ccc(Cl)cc4)CC3)nc2n1 | . | . | . | .
COc1ccc(N2C(=O)CSC23C(=O)N(CC(=O)NCc2ccccc2)c2ccccc23)cc1 (configuration not stated) | / | . | . | .
COc1cccc(N2CCN(C3CCCC(C)C3)CC2)c1 (configuration not stated) | . | . | . | .
C=C1SC(Nc2c(C)cc(C)cc2C)=NC12CCCCC2 | 3.55µM | -88.6 | ? | ?
SMILES | MARV entry inh | HCMV antiviral | Lassa entry inh | FMDV antiviral
CCCCCCN1C[C@H](O)[C@@H](n2cc(-c3ccc(F)cc3)nn2)C[C@H]1c1ccccc1 | / | / | 16µM | /
Cc1ccc(-n2c(Cc3ccccc3)nnc2SCc2nc(-c3cccs3)no2)cc1C | ? | . | . | .
CC(=O)N1CCN(c2ccc(NC(=O)c3ccc([N+](=O)[O-])cc3Cl)cc2)CC1 | ? | . | . | .
COC(=O)c1sc2nc(C)cc(C)c2c1N | ? | . | . | .
Cc1ccc(-c2cc3ccccc3nc2N2CCOCC2)cc1 | . | . | . | .
O=[N+]([O-])c1ccc(C=Nc2ccc(Cl)c([N+](=O)[O-])c2)s1 | / | -98.6 | / | /
COC1=C[C@H](C(=O)NCCNC(C)=O)[C@@]2(C)Cc3ccccc3[C@@H]2CC1=O | . | / | ? | /
O=C(CSc1nnnn1C1CC1)N1CCN(c2cccc(Cl)c2)CC1 | / | . | / | .
COc1ccc(/C=N/n2cnnc2SCc2ccc(OC)cc2)cc1 | . | . | 2.5µM | .
CC1(C)CC(=O)c2c(Cc3ccccc3)n[nH]c2C1 | . | . | . | .
C/C(=N/Oc1nc(C)cc(C)n1)c1ccc(Cl)cc1Cl | . | -61.1 | . | ?
Cc1nn(CC(=O)Nc2ccccc2F)c(=O)c2c(C)n(-c3ccc(Cl)cc3)nc12 | / | ? | . | .
Cc1cccc(NC(=O)c2ccc(F)c(S(=O)(=O)N3CCN(c4ccc(F)cc4)CC3)c2)c1 | / | -73 | ? | ?
Cc1cccnc1NC(=O)c1ccccc1-c1ccccc1C(=O)Nc1ncccc1C | . | . | 7.3µM | .
Cc1nc(Sc2ccc(Cl)cc2)c(C#N)c(C)c1[N+](=O)[O-] | . | -75 | . | ?
